In PubChem BioAssay (NCI) one finds growth data, which are given here for 14 compounds.

This is part of a sample that, as a whole, favours compounds with a hit. Of some 83,000 tested, about 20% had one in any assay.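 Compound tested at a single concentration for 48 hours in 96-well plates; a percent growth value below 10 was scored as active.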 A number with no mark means an inactive call. Active and inactive are the calls of the source.

The subject of this experiment is K-562 leukemia. Nature of the experiment: NCI-60 one-dose screen, 48 h (100 = growth as untreated, 0 = no growth, -100 = all killed). Conditions: 10 µM unless noted.
On to `O=C1COCCN1c1ccc(NCc2cn(C(=O)c3ccc(Cl)cc3)c3ccccc23)cc1`, for which the growth was 28.3%.

As for `COc1ccc(-c2cnc3ccccc3n2)cc1`, the growth is 97.5%.

Turning to `CCOC(=O)C1=C(N)Oc2c(sc3c(C)cccc23)C1c1ccc(OC)cc1` (centres undefined), the growth was 10.5%.

Consider `FC(F)(F)c1cc(Nc2ccc3c(OCCCN4CCOCC4)cccc3n2)ccc1Cl`, for which the growth is -31.6% (active).

`COc1cc(C(=O)c2cc(C)c3[nH]c4ccc(O)cc4c3c2C)cc(OC)c1OC`: the growth was 7.07% (active).

`Cc1ccc(C(=O)N/N=C/c2cccc(Oc3ccccc3)c2)cn1`: the growth was 23.8%.

As for `CC(=O)CC(c1cccs1)c1c(-c2ccccc2)[nH]c2ccccc12` (centres undefined), the growth is 77.2%.

In the case of `NC(=O)C1(Nc2ccc(Br)cc2)CCCC1`, the growth was 116%.

As to `COc1ccc(-c2c(C(=O)NS(C)(=O)=O)n(Cc3cccc(C(F)(F)F)c3)c3ccccc23)cc1`, the growth was 87.7%.

As to `O=C1NC(=O)C(c2ccccc2)(c2ccccc2)N1Cc1cn(-c2c3ccccc3nc3ccccc23)nn1`, the growth is 39.2%.

With `CCCCn1c(-c2ccc(C(=O)O/N=C(\N)c3ccc(OC)cc3)cc2)nc(-c2ccccc2)c1-c1ccccc1`, the growth is -41% (active).

As to `COc1cc(Nc2nc(NCCN)nc3cc[nH]c(=O)c23)cc(OC)c1`, the growth is 75.8%.

For `COc1ccc(-c2[nH]c3ccc(OC)cc3c2/C=C(\C#N)S(=O)(=O)c2ccccc2)cc1`, the growth is 19.8%.

With `COc1ccc(C2=Nn3c(nnc3-c3cc(Cl)cc(Cl)c3Cl)SC2)cc1`, the growth was 2.96% (active).
